Measured values as given in PubChem BioAssay (NCI).
The panel holds about 83,000 compounds, 20% with a hit somewhere; the sample as a whole holds those more often.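 Single-dose data. Exposure time 48 hours. Values below 10 considered active.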 Active and inactive are the calls of the source.

Legend:
Assay in all cases: NCI-60 one-dose screen, 48 h (100 = growth as untreated, 0 = no growth, -100 = all killed)
DU-145 prostate = details: 10 µM unless noted
MALME-3M melanoma = details: 10 µM unless noted
MDA-MB-231 breast = details: 10 µM unless noted
RXF 393 renal = details: 10 µM unless noted
SF-268 CNS = details: 10 µM unless noted
SF-295 CNS = details: 10 µM unless noted
SF-539 CNS = details: 10 µM unless noted
M14 melanoma = details: 10 µM unless noted
HCT-15 colon = details: 10 µM unless noted
HT29 colon = details: 10 µM unless noted
SNB-75 CNS = details: 10 µM unless noted
SNB-19 CNS = details: 10 µM unless noted
U251 CNS = details: 10 µM unless noted
PC-3 prostate = details: 10 µM unless noted
SK-MEL-5 melanoma = details: 10 µM unless noted
UACC-62 melanoma = details: 10 µM unless noted
LOX IMVI melanoma = details: 10 µM unless noted
SK-MEL-28 melanoma = details: 10 µM unless noted
UACC-257 melanoma = details: 10 µM

Measured: growth

COc1ccc(-c2no[n+]([O-])c2Nc2ccccc2Br)cc1
inactive: DU-145 prostate 106% | MALME-3M melanoma 88% | MDA-MB-231 breast 81.5% | RXF 393 renal 102% | SF-268 CNS 92.4% | SF-295 CNS 106% | SF-539 CNS 93.9% | M14 melanoma 89.3% | HCT-15 colon 97.1% | HT29 colon 119% | SNB-75 CNS 92% | SNB-19 CNS 89.5% | U251 CNS 95% | PC-3 prostate 76.8% | SK-MEL-5 melanoma 93.5% | UACC-62 melanoma 71.6% | LOX IMVI melanoma 95.6% | SK-MEL-28 melanoma 99.8%

C=CCn1c(SCC(=O)Nc2cccc(C(=O)/C=C/c3ccc(C)cc3)c2)nc2ccccc2c1=O
inactive: DU-145 prostate 95.9% | MALME-3M melanoma 106% | MDA-MB-231 breast 92.8% | RXF 393 renal 77.7% | SF-268 CNS 90.6% | SF-295 CNS 101% | SF-539 CNS 89.4% | UACC-257 melanoma 96.8% | M14 melanoma 96.7% | HT29 colon 72.7% | SNB-75 CNS 78.4% | SNB-19 CNS 81.7% | U251 CNS 72% | SK-MEL-5 melanoma 97.2% | UACC-62 melanoma 76.7% | LOX IMVI melanoma 73.8% | SK-MEL-28 melanoma 95.3%

c1cncc(-c2cn3nc(-c4c[nH]c5ccccc45)sc3n2)c1
inactive: DU-145 prostate 73% | MALME-3M melanoma 38.3% | MDA-MB-231 breast 52.5% | RXF 393 renal 52.1% | SF-268 CNS 83.4% | SF-295 CNS 74.7% | SF-539 CNS 42.2% | M14 melanoma 37% | HCT-15 colon 27.7% | HT29 colon 21.6% | SNB-75 CNS 51.8% | SNB-19 CNS 61.1% | U251 CNS 69.9% | PC-3 prostate 48.7% | SK-MEL-5 melanoma 23.4% | LOX IMVI melanoma 46.7% | SK-MEL-28 melanoma 55.5%

COc1ccc2c(c1)c(-c1nn3c(=O)cc(-c4ccccc4)nc3s1)cn2C
inactive: DU-145 prostate 63.8% | MALME-3M melanoma 35.5% | MDA-MB-231 breast 55.3% | RXF 393 renal 35.4% | SF-268 CNS 64.9% | SF-295 CNS 28.8% | SF-539 CNS 16% | M14 melanoma 35.4% | HCT-15 colon 34.7% | HT29 colon 10.5% | SNB-75 CNS 14.9% | SNB-19 CNS 39.1% | U251 CNS 26.8% | PC-3 prostate 32.4% | SK-MEL-5 melanoma 38.7% | UACC-62 melanoma 24.2% | LOX IMVI melanoma 37.9% | SK-MEL-28 melanoma 51.5%

CC1OC(O[C@@H]2C(O)C(CO)OC(O[C@H]3COC(O[C@H]4CC[C@]5(C)[C@H]6CC[C@]78OC[C@@]9(CC[C@](C)(C=O)C[C@H]97)[C@H](O)C[C@@]8(C)[C@]6(C)CC[C@H]5C4(C)C)[C@@H](OC4OC(CO)[C@@H](O)[C@@H](O)[C@@H]4O)[C@@H]3O)[C@H]2OC2OC[C@@H](O)[C@@H](O)[C@@H]2O)[C@@H](O)[C@@H](O)[C@H]1O (stereo partly drawn)
active: MALME-3M melanoma -69.7% | MDA-MB-231 breast -48.4% | RXF 393 renal -36.2% | SF-268 CNS -56.3% | SF-295 CNS -59.2% | SF-539 CNS 1.77% | UACC-257 melanoma -78% | M14 melanoma -47.3% | HT29 colon 6.44% | SNB-75 CNS -65.2% | SNB-19 CNS -49.2% | U251 CNS -87.5% | PC-3 prostate -80.5% | LOX IMVI melanoma -5.38%
inactive: DU-145 prostate 41.8% | HCT-15 colon 83.7%

COc1ccc([C@@H]2[C@@H](O)C(=O)N2c2cc(OC)c(OC)c(OC)c2)cc1
inactive: DU-145 prostate 12.7% | MALME-3M melanoma 49.9% | MDA-MB-231 breast 30.4% | RXF 393 renal 24% | SF-268 CNS 46.9% | SF-295 CNS 19.8% | M14 melanoma 12.5% | HCT-15 colon 12.4% | SNB-75 CNS 50.7% | SNB-19 CNS 31.6% | PC-3 prostate 16.2% | UACC-62 melanoma 20.3% | LOX IMVI melanoma 16.3% | SK-MEL-28 melanoma 61%
active: SF-539 CNS -7.72% | HT29 colon 1.28% | U251 CNS 4.38% | SK-MEL-5 melanoma -28.6%

Cn1cc(-c2nn3cc(-c4cccnc4)nc3s2)c2ccccc21
inactive: DU-145 prostate 58.3% | MALME-3M melanoma 22.5% | MDA-MB-231 breast 31.7% | RXF 393 renal 54.3% | SF-268 CNS 66.7% | SF-295 CNS 40.7% | SF-539 CNS 26.5% | M14 melanoma 14.5% | HCT-15 colon 12.5% | HT29 colon 11.2% | SNB-75 CNS 31.4% | SNB-19 CNS 42.6% | U251 CNS 26.6% | PC-3 prostate 35.8% | SK-MEL-5 melanoma 11.1% | UACC-62 melanoma 31.1% | LOX IMVI melanoma 37.9% | SK-MEL-28 melanoma 50.7%

COc1cnc2c(c1)C(=O)c1c-2n(CCCNCC2CC2)c(=O)c2cc(F)ccc12
active: DU-145 prostate 4.61% | MALME-3M melanoma -12.2% | MDA-MB-231 breast -25.2% | RXF 393 renal -47.5% | SF-295 CNS -7.51% | SF-539 CNS -65.6% | HCT-15 colon 0.625% | HT29 colon -62.7% | SNB-75 CNS -7.63% | SNB-19 CNS 4.94% | U251 CNS -50.4% | PC-3 prostate 9.61% | SK-MEL-5 melanoma -82.8% | UACC-62 melanoma -56.2% | LOX IMVI melanoma -59.4%
inactive: SF-268 CNS 14.6% | M14 melanoma 15% | SK-MEL-28 melanoma 22.8%

COc1ccc([C@H]2[C@H](O)C(=O)N2c2cc(OC)c(OC)c(OC)c2)cc1O
inactive: DU-145 prostate 17.4% | MALME-3M melanoma 59.7% | MDA-MB-231 breast 28.3% | RXF 393 renal 21.3% | SF-268 CNS 50.1% | SNB-75 CNS 45.3% | SNB-19 CNS 29% | UACC-62 melanoma 27.9% | LOX IMVI melanoma 17.1% | SK-MEL-28 melanoma 62%
active: SF-295 CNS 2.84% | SF-539 CNS -16.3% | M14 melanoma 7.13% | HCT-15 colon 1.4% | HT29 colon -18.4% | U251 CNS 1.09% | PC-3 prostate 8.59% | SK-MEL-5 melanoma 0.345%

C=C1C(=O)O[C@@H]2/C=C(/C)C3=CC(=O)[C@@](C)(C[C@H](OC(=O)/C(C)=C\C)[C@@H]12)O3
active: DU-145 prostate 8.26% | MALME-3M melanoma -22.9% | MDA-MB-231 breast -16.8% | RXF 393 renal -65% | SF-539 CNS -19.4% | UACC-257 melanoma -36.2% | M14 melanoma -27.6% | HCT-15 colon -2.86% | HT29 colon -38.7% | LOX IMVI melanoma -44.8%
inactive: SF-268 CNS 30.2% | SF-295 CNS 55.9% | SNB-75 CNS 44.4% | SNB-19 CNS 64.4% | U251 CNS 28.8% | PC-3 prostate 36.6%

COc1cc2c3c(n(CCCN4CCC[C@H]4C(N)=O)c(=O)c2cc1OC)-c1cc2c(cc1C3=O)OCO2
active: RXF 393 renal 7.89% | SF-295 CNS 7.46% | SF-539 CNS -2.78% | M14 melanoma 6.29% | HT29 colon 6.94% | U251 CNS -21.6% | SK-MEL-5 melanoma -46.1% | UACC-62 melanoma -43.5% | LOX IMVI melanoma -28.3%
inactive: DU-145 prostate 16.2% | MALME-3M melanoma 27.5% | MDA-MB-231 breast 17.3% | SF-268 CNS 27.6% | HCT-15 colon 11.9% | SNB-75 CNS 12% | SNB-19 CNS 21.2% | PC-3 prostate 39.7% | SK-MEL-28 melanoma 52.1%

C=C(C)C(=O)O[C@H]1C[C@@]2(C)OC(=CC2=O)/C(CO)=C\[C@H]2OC(=O)C(=C)[C@H]12
active: DU-145 prostate -25.2% | MALME-3M melanoma -68.8% | MDA-MB-231 breast -54% | RXF 393 renal -67.6% | SF-268 CNS -13.8% | SF-539 CNS -82.9% | UACC-257 melanoma -34% | M14 melanoma -34% | HCT-15 colon -19.5% | HT29 colon -12.2% | SNB-75 CNS -0.788% | U251 CNS -17.7% | PC-3 prostate -3.05% | LOX IMVI melanoma -94.1%
inactive: SF-295 CNS 32.6% | SNB-19 CNS 42.2%
